Assay results reported in the supplement of paper PMC7695840.
Structures can show the parent of a compound that is named as a salt.

tested on: Staphylococcus aureus MW2 (mecA+); assay: normalized DsRed fluorescence (growth of mecA+ strain) (fraction of control range); higher = more growth of mecA+ strain; conditions: compound concentration: 150 uM; cefoxitin: subinhibitory; fluorescent label: DsRed
Procedure, shortened: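 Compound at 150 μM (1.5% DMSO) in 1536-well plates received 5 µL/well of pre-induced S. aureus MW2 cells mixed 1:1, gene-carrying with DsRed and gene-deleted with GFP, in LB with a daily-set subinhibitory antibiotic dose, single replicate. After 20 h unshaken at 37 °C, 90% humidity, DsRed (540/590) and GFP (485/520) were measured and scaled per plate between single-strain control medians. Plates with high untreated ratios and rows with DsRed/GFP >10 were excluded.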

Compound | normalized DsRed fluorescence
C[C@@H]1C/C=C/C=C/C=C/C=C/[C@H](O[C@@H]2O[C@H](C)[C@@H](O)[C@H](N)[C@@H]2O)C[C@@H]2O[C@](O)(C[C@@H](O)C[C@H]3O[C@@H]3/C=C/C(=O)O1)C[C@H](O)[C@H]2C(=O)O | 0.753
CCOc1cc2ncc(C#N)c(Nc3ccc(OCc4ccccn4)c(Cl)c3)c2cc1NC(=O)/C=C/CN(C)C [Neratinib (HKI-272)] | 0.921
CCCCCCc1ccc(O)cc1O | 1.59
CN(C)C(=O)COC(=O)Cc1ccc(OC(=O)c2ccc(NC(=N)N)cc2)cc1 [Camostat Mesilate (FOY-305)] | 0.818
CC(COc1ccccc1)N(CCCl)Cc1ccccc1 (configuration not stated) | 0.449
CN1CCN2c3ncccc3Cc3ccccc3C2C1 (configuration not stated) [Mirtazapine (Remeron, Avanza)] | 1.07
COc1ccc(CC(C)NCC(O)c2ccc(O)c(NC=O)c2)cc1 (configuration not stated) [Formoterol hemifumarate] | 0.699
Cn1cnc([N+](=O)[O-])c1Sc1ncnc2[nH]cnc12 | 1.03
CCCCCCNC(=O)n1cc(F)c(=O)[nH]c1=O [Carmofur] | 0.452
N#C[C@@H]1CCCN1C(=O)CNC12CC3CC(CC(O)(C3)C1)C2 [Vildagliptin (LAF-237)] | 0.519
CCCc1nn(C)c2c(=O)[nH]c(-c3cc(S(=O)(=O)N4CCN(C)CC4)ccc3OCC)nc12 | 0.655
O=C(CCBr)N1CCN(C(=O)CCBr)CC1 | 0.794
O=C(OCc1ccccc1)c1ccccc1 | 0.596
CC(=O)O[C@]1(C(C)=O)CC[C@H]2[C@@H]3C=C(Cl)C4=CC(=O)CC[C@]4(C)[C@H]3CC[C@@]21C | 0.594
CC(=O)OCC(=O)[C@@]1(OC(C)=O)[C@@H](C)C[C@H]2[C@@H]3C[C@H](F)C4=CC(=O)C=C[C@]4(C)[C@@]3(F)[C@@H](O)C[C@@]21C | 1.11
O.O.O.O.O.O.O.O.O.O.O.O.O.O.O.O.O.O.O.O.O=S(=O)([O][Al])OC[C@H]1O[C@@](COS(=O)(=O)[O][Al])(O[C@H]2O[C@H](COS(=O)(=O)[O][Al])[C@@H](OS(=O)(=O)[O][Al])[C@H](OS(=O)(=O)[O][Al])[C@H]2OS(=O)(=O)[O][Al])[C@@H](OS(=O)(=O)[O][Al])[C@@H]1OS(=O)(=O)[O][Al].[Al] | 0.842

Compound | normalized DsRed fluorescence
CN1CCCN=C1COC(=O)C(O)(c1ccccc1)C1CCCCC1 (configuration not stated) | 0.63
O=c1[nH]cnc2c1ncn2[C@H]1CC[C@@H](CO)O1 [Didanosine (Videx)] | 0.652
Cc1nc2n(c(=O)c1CCN1CCC(c3noc4cc(F)ccc34)CC1)CCCC2O (configuration not stated) | 0.72
CN1C2CCCC1CC(NC(=O)c1nn(C)c3ccccc13)C2 (configuration not stated) | 0.441
Cc1cccc(C)c1OCC(=O)N[C@@H](Cc1ccccc1)[C@@H](O)C[C@H](Cc1ccccc1)NC(=O)[C@H](C(C)C)N1CCCNC1=O [Lopinavir (ABT-378)] | 0.671
CC(=O)O[C@]1(C(C)=O)CC[C@H]2[C@@H]3C[C@H](C)C4=CC(=O)CC[C@]4(C)[C@H]3CC[C@@]21C | 0.759
CCC1(c2ccccc2)NC(=O)N(C)C1=O (configuration not stated) | 0.963
CC(=O)[C@H]1CC[C@H]2[C@@H]3C=CC4=CC(=O)CC[C@@]4(C)[C@@H]3CC[C@]12C | 0.456
CN(C)CCc1c[nH]c2ccc(CS(=O)(=O)N3CCCC3)cc12 | 1
CC(C)Cc1ccc(C(C)C(=O)O)cc1 (configuration not stated) | 0.294
CCCCC1C(=O)N(c2ccccc2)N(c2ccccc2)C1=O [Phenylbutazone (Butazolidin, Butatron)] | 0.436
COc1cc(C(=O)NS(=O)(=O)c2ccccc2C)ccc1Cc1cn(C)c2ccc(NC(=O)OC3CCCC3)cc12 [Zafirlukast (Accolate)] | 0.0292
CN(C)CCOC(c1ccccc1)c1ccccc1 | 0.789
C=CC[C@@H]1/C=C(\C)C[C@H](C)C[C@H](OC)[C@H]2O[C@@](O)(C(=O)C(=O)N3CCCC[C@H]3C(=O)O[C@H](/C(C)=C/[C@@H]3CC[C@@H](O)[C@H](OC)C3)[C@H](C)[C@@H](O)CC1=O)[C@H](C)C[C@@H]2OC [FK-506 (Tacrolimus)] | 1.04
Nc1c(Br)cc(Br)cc1CN[C@H]1CC[C@H](O)CC1 [Ambroxol HCl] | 0.849
COc1cc2nc(N3CCN(C(=O)C4COc5ccccc5O4)CC3)nc(N)c2cc1OC (configuration not stated) [Doxazosin mesylate] | 1.12
